# TcdB inh = TcdB glycohydrolase inhibition; P18177; TcdB glycohydrolase enzymatic assay, plate reader; inhibition, % at 9.99 µM; 350,000 compounds, 0.24% hits; in the data active means inhibition above about 10%
# Yp Topo-I inh = inhibitors of Yersinia pestis topoisomerase I; Y. pestis Topo-I cleavage product accumulation, plate reader; activity, % at 10 µM; 360,000 compounds, 0.064% hits; AID 504884; in the data active means activity above about 50%, passing the limit was not always enough
# RN4220 kill = S. aureus RN4220 growth inhibition | OD600, 16 h | inhibition, % (test concentration not listed) | 330,000 compounds, 0.33% hits; in the data active means inhibition above about 85%
# ugtP null kill = kills S. aureus RN4220 lacking UgtP; 330,000 compounds, 0.54% hits; growth inhibition, % (no concentration beside the values); S. aureus RN4220 ugtP deletion, OD600 growth, 16 h; AID 1259309; in the data active means growth inhibition above about 68%
# Mtb hypoxia rep = reduces hypoxia-regulated biosensor signal in M. tuberculosis. M. tuberculosis hypoxia-regulated fluorescent reporter, fluorescence. fluorescence inhibition, % (test concentration not listed). AID 1159583. 300,000 compounds, 0.1% hits; in the data active means fluorescence inhibition mostly above about 23%, no sharp cut-off; inactive means mostly below about 17%
# BioA inh = BioA (M. tuberculosis) enzyme inhibition. purified M. tuberculosis BioA enzyme, plate reader. inhibition, % at 9.99 µM. 360,000 compounds, 0.096% hits. AID 602481; in the data active means inhibition above about 40%
# Numbers stand for hits; – = inactive; · = no result shown. A selection: hits, their analogues and other compounds. The true share with any hit is near 0.75%.
SMILES,TcdB inh,Yp Topo-I inh,RN4220 kill,ugtP null kill,Mtb hypoxia rep,BioA inh
Cc1cc(C(=O)N/N=C/c2ccc([N+](=O)[O-])s2)n[nH]1,–,–,·,·,·,–
COc1ccc(/C=C/c2nc3ccccc3c(=O)n2-c2cccc(C(=O)O)c2)cc1,–,–,92.3,–,–,–
C=CCc1cccc(C=NNC(=O)CCCNc2ccc(C)cc2)c1O,·,·,–,–,–,·
O=C(Nc1nc2ccccc2s1)c1ccc([N+](=O)[O-])o1,–,–,–,–,–,·
CN(C)c1ccc(C=NNC(=O)CCCO)cc1,·,·,–,–,–,·
CCCCCC=CCC(O)C=Cc1cccc(CC(O)CCCCO)n1 (centres undefined),·,·,–,–,–,·
C[n+]1cn(CC(O)COCc2ccccc2)c2ccccc21 (centres undefined),·,–,–,–,–,–
COc1ccccc1NC(=O)c1cc(-c2cc(OC)c(OC)c(OC)c2)nc2ccccc12,–,–,–,–,–,–
CC(NC(=O)c1nc[nH]c1C(=O)N1CCN(c2ccccc2)CC1)C(=O)OC(C)(C)C (centres undefined),·,·,–,–,–,·
NC(COc1ncn(-c2ccccc2)n1)=NS(=O)(=O)c1ccc(Cl)cc1Cl,·,·,–,–,–,·
Cc1ccc(C(C)C)c(OCc2nn(CC(=O)c3ccc(Cl)cc3)c3[n+]2CCCCC3)c1,–,–,100,99,·,·
COc1cccc(/C=C/C(=O)OCC(=O)c2ccc[nH]2)c1,–,–,·,·,·,–
O=C(C[C@@H]1C[C@H]2c3cc(NC(=O)c4ccc5c(c4)OCO5)ccc3O[C@H]2[C@H](CO)O1)NCc1cccc(F)c1,18,·,·,·,·,–
CCc1nc(NC(C(=O)O)C(C)CC)c2oc3ccccc3c2n1 (centres undefined),·,·,–,–,·,·
C=CC[C@@H](CC(=O)N(CCO)Cc1ccccc1)C(=O)NC[C@@H](OC(=O)[C@@H](CC=C)CC(=O)OC(C)(C)C)c1ccccc1,10.6,–,·,·,·,–
Nc1ccc2c(c1)[nH]c(=O)c1cc(N)ccc12,21,–,·,·,·,–
Fc1ccc(NC(=S)Nc2ccc(F)c(Cl)c2)cc1Cl,·,–,108,97,·,–
CCCOc1ccccc1OCC(=O)N1CCN(S(=O)(=O)c2ccc(Cl)cc2)CC1,–,–,–,–,32,–
COc1ccc2nc(NC(=O)c3ccc([N+](=O)[O-])o3)sc2c1,–,–,–,100,–,–
O=C(Cc1ccccc1)Nc1ccc(NC(=S)NC(=O)c2ccccc2)cc1,–,–,–,84,–,–
Cc1cc(NC(=O)c2cc(-c3ccccc3)on2)n(-c2ccccc2)n1,·,107,–,–,–,–
CN(CC(=O)Nc1ccccc1-c1ccccc1)C1CCCCC1,·,58,–,–,·,–
CCCCN(c1nc2ccccc2nc1Cl)S(=O)(=O)c1ccc(C)cc1,–,55,–,–,–,·
COc1ccc(-c2ccc3c(c2)[C@H]2[C@H](CCN2C(=O)C2CC2)[C@H](CO)N3C)cc1,–,·,·,·,·,–
O=[N+]([O-])c1ccc(NN=Cc2c[nH]c3ccccc23)c(S(=O)(=O)Nc2ccc(Cl)cc2)c1,·,·,–,99,–,·
SMILES,TcdB inh,Yp Topo-I inh,RN4220 kill,ugtP null kill,Mtb hypoxia rep,BioA inh
Cc1cc(C)n2nc(N)c(N=Nc3ccc4c(c3)OCO4)c2n1,·,–,–,–,–,–
O=c1c2ccccc2nc(/C=C/c2ccc3c(c2)OCO3)n1-c1cccc(O)c1,·,–,96.5,93.1,–,·
O=C(C[C@H]1CC[C@H]2[C@@H](COC[C@@H](O)CN2Cc2ccccc2)O1)NCCc1ccccc1,15,·,·,·,·,–
CCNC(=O)C[C@H]1CC[C@@H]2[C@@H](COc3ccc(NC(=O)c4cccc(OC)c4)cc3C(=O)N2C)O1,10,·,·,·,·,–
CC1CN(C(C)CO)C(=O)c2cc(NC(=O)CCC(F)(F)F)ccc2OC1CN(C)C(=O)NC1CCCCC1 (centres undefined),·,·,–,–,–,·
Oc1ccc(Cl)cc1Cc1cc(Cl)ccc1O,–,–,94.0,86.2,–,–
CCn1cc(C(=O)O)c(=O)c2cc(F)c(N3CCN(C(=O)Nc4ccccc4)CC3)cc21,·,–,–,96,–,·
COc1ccc(-c2nnc(NC(=O)c3ccc(S(=O)(=O)N4CCc5ccccc5C4)cc3)o2)cc1,·,–,–,99,–,–
NC1=NC(=O)/C(=C\c2ccc(O)c([N+](=O)[O-])c2)S1,–,–,–,–,56,·
COc1cccc2c1C(=O)c1c(O)c3c(c(O)c1C2=O)C[C@](O)(C(C)=O)C[C@H]3O[C@@H]1C[C@@H](N)[C@@H](O)[C@@H](C)O1,–,–,·,·,·,–
O=[N+]([O-])c1ccc(NN=Cc2cccnc2)nc1,·,·,–,–,–,·
COc1ccc(-c2cc(C(=O)Nc3cc(C)nn3-c3ccccc3)no2)cc1,·,–,–,–,–,–
CC(=NNC(=O)c1c(C)nc2ccccn12)c1cccc([N+](=O)[O-])c1,·,·,–,–,–,·
O=C(c1ccc(Br)o1)N1CCN(Cc2ccc3c(c2)OCO3)CC1,·,–,–,–,·,–
CCOc1ccccc1-c1c2cc(O)c(=O)cc-2oc2cc(O)c(O)cc12,·,–,–,–,37,·

# High-throughput results deposited in PubChem BioAssay by several laboratories.
